Measurements reported in PubChem BioAssay (NCATS).
Several values for one entry are separate records, joined by “and”; a condition that tells them apart may be missing. Identical values can stand only once. Inconclusive results are not listed. Activity calls are given as the source filed them. Unless noted, calls come from the whole dose curve; as a rule, active = well fitted curve in the direction sought with a large enough effect; inconclusive = small, poorly fitted or top-dose-only effect, or another doubt; inactive = no such curve, though single readings can be large; an effect the other way counts as inactive or inconclusive.

Columns and labels:
[1] = qHTS assay for small molecule agonists of the antioxidant response element (ARE) signaling pathway measured by Nrf2-dependant transcriptional activity - cell viability counter screen (AID 720653; active = well fitted curve in the direction sought with a large enough effect in the repeat runs; an effect the other way counts as inactive or inconclusive; note: % is set by controls: 0 for no effect and ±100 for the full control effect); settings: ARE-bla HepG2 viability, CellTiter-Glo ATP luminescence, 16 h; hits give low values
In short: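 Cytotoxicity counter screen: intracellular ATP quantified by CellTiter-Glo luminescence in the same ARE-bla HepG2 plates, after 16 h compound exposure and a 2 h beta-lactamase substrate step.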

[2] = qHTS Assay for Identifying Gametocytocidal Compounds (AID 743244);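 note: % is set by controls: 0 for no effect and ±100 for the full control effect; actives lower the fluorescent signal which means gametocytes are killed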; settings: P. falciparum 3D7 stage III-V gametocytes, alamarBlue, 72 h; max response: hits give low values
In short: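 Compounds are pinned into medium, gametocytes (stage III–V, 3D7, 20,000 cells/well) added, and plates held 72 h at 37 °C in 5% CO2. AlamarBlue follows for 24 h before fluorescence reading.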

[3] = qHTS assay for cell viability of HEK293 cells (AID 743288); settings: ATP luminescence (CellTiter-Glo), 18 h; max response: hits give low values; note: % is set by controls: 0 for no effect and ±100 for the full control effect; nearly all actives have a fitted effect of over 50% in size
In short: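 Environmental chemicals tested in qHTS format against parental HEK293 cells; 18 h treatment, 37 C; read-out ATP luminescence (CellTiter-Glo), 30 min RT development.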

[4] = qHTS assay for cell viability of the p53RE-bla HCT-116 cell line (AID 743292); note: % is set by controls: 0 for no effect and ±100 for the full control effect; nearly all actives have a fitted effect of over 55% in size
In short: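 Viability of compound-treated p53RE-bla HCT-116 cells is taken from ATP-dependent luciferase luminescence. Treatment lasts 16 h at 37 C after a 5 h settling period; detection follows 30 min at room temperature.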

[5] = qHTS assay to identify small molecule inhibitors of chordoma cells - UCH-1 (AID 1259355); note: % is set by controls: 0 for no effect and ±100 for the full control effect; nearly all actives have a fitted effect of over 55% in size
In short: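 Seed 800 cells per well; incubate overnight at 37 C, 5% CO2. Add test compounds (15 concentrations), then the auranofin–topoisomerase-agent combination. Incubate 48hr, add CellTiter-Glo, wait 30min, read luminescence.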

[6] = qHTS assay to identify small molecule inhibitors of chordoma cells - UCH-2 (AID 1259356); note: series mostly up to about 46 µM; % is set by controls: 0 for no effect and ±100 for the full control effect
[7] = qHTS assay for small molecule antagonists of the retinoid-related orphan receptor gamma (ROR-gamma) signaling pathway - cell viability counter screen (AID 720652; active = well fitted curve in the direction sought with a large enough effect in the repeat runs; an effect the other way counts as inactive or inconclusive;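 note: CHO reporter cells with doxycycline-induced ROR-gamma expression; series mostly up to about 92 µM; compound exposure lasted 16 hr before ATP read; % is set by controls: 0 for no effect and ±100 for the full control effect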)
In short: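 Counter screen in CHO cells carrying TET-inducible ROR-gamma and an ROR response element-luciferase reporter; cells plated 5 hr, compound pinned, doxycycline added, then 16 hr at 37 C. Viability read as intracellular ATP by CellTiter-Glo luminescence.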

[8] = qHTS for compounds that reverse cellular toxicity of Amyloid beta (A-beta) peptide in yeast: LOPAC Validation Assay (AID 720559);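 note: plate controls were DMSO for no effect and equimolar ferric chloride plus clioquinol rescue for full effect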
In short: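 OD600 growth readout after 48 hr at 30 C; A-beta-toxic yeast plus pinned compounds in medium. Normalization: DMSO = negative, equimolar FeCl3 + clioquinol = positive.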

[9] = qHTS for Activators of Parkin Expression: LOPAC Validation Assay (NLuc Reporter) (AID 720572;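 note: 0% = DMSO and 100% = positive control compound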)
In short: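 Parkin promoter-driven FLuc/NLuc neuronal reporter cells; 24 h plating, 7-pt dose response, 24 h at 37 C/5% CO2; FLuc then NanoLuc reagent, 10 min each, luminescence; DMSO/positive control normalized.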

[10] = target: T1, Hexokinase-4 (Homo sapiens) + Glucokinase regulatory protein (Homo sapiens) (UniProt P35557+Q14397); experiment: qHTS assay for inhibitors of recombinant human GCK-GKRP interaction: Diaphorase-coupled assay (AID 743205)
In short: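 Resorufin fluorescence (525/590 nm), read each minute over 30 min, reports GCK activity coupled via G6PDH and diaphorase. Reaction: 10 nM GST-GCK, 10 nM FLAG-GKRP, 5 mM glucose, 0.4 mM ATP, 0.15 mM NADP+, 0.1 mM resazurin.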

[11] = target: T1, Hexokinase-4 (Homo sapiens) + Glucokinase regulatory protein (Homo sapiens); experiment: qHTS assay for inhibitors of recombinant human GCK-GKRP interaction: ADP-Glo assay (AID 743206);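 note: plate controls were DMSO plus enzyme for no effect and no enzyme for full effect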
In short: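 GST-GCK and FLAG-GKRP (15 nM each in the dispensed mix, with 2 uM S6P) react with 0.4 mM ATP and 5 mM glucose (final) in Hepes pH 7.6 for 60 min at room temperature. ADP is measured by ADP-Glo luminescence.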

[12] = target: T1, Hexokinase-4 (Homo sapiens) + Glucokinase regulatory protein (Homo sapiens); experiment: qHTS assay for inhibitors of recombinant human GCK-GKRP interaction: HTRF assay (AID 743207);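 note: 0% = DMSO with GCK present and -100% = DMSO wells lacking GCK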
In short: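 HTRF read-out (ex 320 nm; 615/665 nm emission) after 60 min RT equilibration of 5 nM GST-GCK, 5 nM FLAG-GKRP, 2 uM S6P, compound and anti-FLAG/anti-GST detection antibodies; signal normalized between DMSO wells with and without GCK.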

[13] = qHTS assay for small molecule agonists of the antioxidant response element (ARE) signaling pathway measured by Nrf2-dependant transcriptional activity (AID 720636; active = well fitted curve in the direction sought with a large enough effect in the repeat runs; an effect the other way counts as inactive or inconclusive; note: % of control where 0% means no effect)
In short: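 Quantitative HTS format in HepG2 cells stably expressing an ARE-luciferase reporter; 16 hr compound treatment at 37 C, luciferase signal detected with ONE-Glo.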

T1 sequence (P35557 whole entry, looked up): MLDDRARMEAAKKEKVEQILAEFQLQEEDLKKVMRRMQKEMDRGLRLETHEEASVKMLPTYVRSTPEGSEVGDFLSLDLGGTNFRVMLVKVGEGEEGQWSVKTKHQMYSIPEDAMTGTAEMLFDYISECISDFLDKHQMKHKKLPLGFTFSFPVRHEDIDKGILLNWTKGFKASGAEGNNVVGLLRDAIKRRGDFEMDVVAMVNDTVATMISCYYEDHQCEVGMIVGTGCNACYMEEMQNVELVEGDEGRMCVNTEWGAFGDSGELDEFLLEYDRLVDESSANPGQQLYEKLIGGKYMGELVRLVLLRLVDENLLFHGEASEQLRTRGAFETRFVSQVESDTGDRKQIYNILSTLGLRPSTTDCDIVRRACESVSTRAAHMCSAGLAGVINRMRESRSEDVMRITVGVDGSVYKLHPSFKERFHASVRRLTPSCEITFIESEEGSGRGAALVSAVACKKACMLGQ
T1 sequence (Q14397 whole entry, looked up): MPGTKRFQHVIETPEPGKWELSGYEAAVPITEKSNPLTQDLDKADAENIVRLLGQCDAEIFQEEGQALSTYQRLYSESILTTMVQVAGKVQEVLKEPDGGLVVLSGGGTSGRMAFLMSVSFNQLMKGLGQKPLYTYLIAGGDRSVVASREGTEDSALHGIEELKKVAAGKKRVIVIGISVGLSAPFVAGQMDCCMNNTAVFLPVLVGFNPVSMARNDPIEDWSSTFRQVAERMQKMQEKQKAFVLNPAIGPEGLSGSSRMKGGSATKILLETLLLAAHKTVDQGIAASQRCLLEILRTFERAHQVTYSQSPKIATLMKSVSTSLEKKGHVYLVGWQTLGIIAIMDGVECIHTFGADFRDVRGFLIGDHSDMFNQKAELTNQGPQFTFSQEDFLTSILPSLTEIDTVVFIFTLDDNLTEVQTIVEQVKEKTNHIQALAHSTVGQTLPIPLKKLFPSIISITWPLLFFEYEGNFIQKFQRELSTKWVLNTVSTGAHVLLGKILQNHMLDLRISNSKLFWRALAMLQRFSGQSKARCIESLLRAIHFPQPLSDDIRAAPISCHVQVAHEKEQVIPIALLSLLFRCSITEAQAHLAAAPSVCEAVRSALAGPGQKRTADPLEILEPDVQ

Nc1nccs1
inactive: max response [1] -16.1% | max response [2] 1.76% | max response [3] -5.55% | outcome [4] | Potency [5] | Potency [6]

OC[C@H]1O[C@@](CO)(O[C@H]2O[C@H](CO)[C@@H](O)[C@H](O)[C@H]2O)[C@@H](O)[C@@H]1O
inactive: max response [1] -5.77% | max response [2] 6.47% | outcome [4] | Potency [5] | Potency [6]

CC(C)O
inactive: outcome [7] | max response [1] 2% | max response [2] 0.211% | outcome [4] | Potency [5] | Potency [6]

C[C@H](CCC(=O)O)[C@H]1CC[C@H]2[C@@H]3CC[C@@H]4C[C@H](O)CC[C@]4(C)[C@H]3C[C@H](O)[C@]12C
inactive: outcome [7] | max response [1] -10.6% | max response [2] 6.91% | outcome [4] | Potency [5] | Potency [6]

OCC(O)CO
inactive: outcome [7] | max response [1] -6.54% and -5.61% | max response [2] 9.54% | outcome [4] | Potency [5] | Potency [6]

Oc1ccc(/C=C/c2cc(O)cc(O)c2)cc1
inactive: outcome [8] | outcome [9] | outcome [7] | max response [1] 7.43% and -3.23% | outcome [10] | outcome [11] | outcome [12] | max response [2] -0.421% and 10.7% | max response [3] -22.7% and -15% | outcome [4] | Potency [5] | Potency [6]

OCc1ccccc1
inactive: outcome [7] | max response [1] -4.76% | max response [2] 0.478% | outcome [4] | Potency [5] | Potency [6]

CN(CCO)CC(O)Cn1cnc2c1c(=O)n(C)c(=O)n2C (stereo not given) (tested in a mixture with another compound)
inactive: max response [1] 2.54% | max response [2] 2.62% | max response [3] -3.27% | outcome [4] | Potency [5] | Potency [6]

OB(O)O
inactive: Potency [13] | outcome [7] | max response [1] -7.44% and 3.96% | max response [2] 7.6% | outcome [4] | Potency [5] | Potency [6]
